# Structures can show the parent of a compound that is named as a salt. ± gives the standard deviation of the averaged measurements.
# Tests used:
# [1] = system: Saccharomyces cerevisiae BY4741 SeMeCo community; experiment: mean cell size (pixel area) (pixels); higher = larger cells; conditions: 10 µM; 24 h; SM minimal medium
# Summary of the method: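 In this assay, mean cell pixel area per well was obtained from automated confocal images of paraformaldehyde-fixed yeast analysed in Harmony. The cells were a Saccharomyces cerevisiae BY4741 community with four plasmids, each complementing one auxotrophy and carrying a fluorescent marker, grown for 24 h in SM medium with drug at a final 10 µM in 384-well plates. Values are averaged across 3 replicates. Same SeMeCo high-content imaging drug screen: Selleck FDA-approved drugs at 10 µM, 24 h in SM medium, 384-well plates, 3 replicates.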
# [2] = system: Saccharomyces cerevisiae BY4741 SeMeCo community; experiment: z-score of subpopulation abundance vs DMSO median, subpopulation auxotrophic for U; higher = larger share of this subpopulation than in DMSO controls; conditions: 10 µM; 24 h; SM minimal medium; subpopulation (auxotrophy): U
# Summary of the method: (§1)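 Cells of a Saccharomyces cerevisiae BY4741 community, carrying four plasmids that each restored one auxotrophy and encoded a distinct fluorescent protein, were pre-grown overnight to OD600 1.0 and diluted to 0.3. A 70 µl volume was added to 384-well plates acoustically predosed with library drugs (10 µM final) and grown 24 h in minimal SM medium. After paraformaldehyde fixation, automated confocal microscopy was used, with single-auxotroph fluorescent strains for thresholds and autofluorescence correction. The abundance of each subpopulation was scored as a z-score against the vehicle-well median.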
# [3] = system: Saccharomyces cerevisiae BY4741 SeMeCo community; experiment: z-score of subpopulation abundance vs DMSO median, subpopulation auxotrophic for H; higher = larger share of this subpopulation than in DMSO controls; conditions: 10 µM; 24 h; SM minimal medium; subpopulation (auxotrophy): H
# Summary of the method: as §1
# [4] = system: Saccharomyces cerevisiae BY4741 SeMeCo community; experiment: z-score of subpopulation abundance vs DMSO median, subpopulation auxotrophic for LU; higher = larger share of this subpopulation than in DMSO controls; conditions: 10 µM; 24 h; SM minimal medium; subpopulation (auxotrophy): LU
# Summary of the method: as §1
# [5] = system: Saccharomyces cerevisiae BY4741 SeMeCo community; experiment: z-score of subpopulation abundance vs DMSO median, subpopulation auxotrophic for LM; higher = larger share of this subpopulation than in DMSO controls; conditions: 10 µM; 24 h; SM minimal medium; subpopulation (auxotrophy): LM
# Summary of the method: as §1
# [6] = system: Saccharomyces cerevisiae BY4741 SeMeCo community; experiment: z-score of subpopulation abundance vs DMSO median, subpopulation auxotrophic for HU; higher = larger share of this subpopulation than in DMSO controls; conditions: 10 µM; 24 h; SM minimal medium; subpopulation (auxotrophy): HU
# Summary of the method: as §1
# [7] = system: Saccharomyces cerevisiae BY4741 SeMeCo community; experiment: z-score of subpopulation abundance vs DMSO median, subpopulation auxotrophic for UM; higher = larger share of this subpopulation than in DMSO controls; conditions: 10 µM; 24 h; SM minimal medium; subpopulation (auxotrophy): UM
# Summary of the method: as §1
# [8] = system: Saccharomyces cerevisiae BY4741 SeMeCo community; experiment: z-score of subpopulation abundance vs DMSO median, subpopulation auxotrophic for HL; higher = larger share of this subpopulation than in DMSO controls; conditions: 10 µM; 24 h; SM minimal medium; subpopulation (auxotrophy): HL
# Summary of the method: as §1
# [9] = system: Saccharomyces cerevisiae BY4741 SeMeCo community; experiment: z-score of subpopulation abundance vs DMSO median, subpopulation auxotrophic for HLU; higher = larger share of this subpopulation than in DMSO controls; conditions: 10 µM; 24 h; SM minimal medium; subpopulation (auxotrophy): HLU
# Summary of the method: as §1
# [10] = system: Saccharomyces cerevisiae BY4741 SeMeCo community; experiment: z-score of subpopulation abundance vs DMSO median, subpopulation auxotrophic for HLM; higher = larger share of this subpopulation than in DMSO controls; conditions: 10 µM; 24 h; SM minimal medium; subpopulation (auxotrophy): HLM
# Summary of the method: as §1
# [11] = system: Saccharomyces cerevisiae BY4741 SeMeCo community; experiment: z-score of subpopulation abundance vs DMSO median, subpopulation auxotrophic for HUM; higher = larger share of this subpopulation than in DMSO controls; conditions: 10 µM; 24 h; SM minimal medium; subpopulation (auxotrophy): HUM
# Summary of the method: as §1
# [12] = system: Saccharomyces cerevisiae BY4741 SeMeCo community; experiment: z-score of subpopulation abundance vs DMSO median, subpopulation auxotrophic for LUM; higher = larger share of this subpopulation than in DMSO controls; conditions: 10 µM; 24 h; SM minimal medium; subpopulation (auxotrophy): LUM
# Summary of the method: as §1
# [13] = system: Saccharomyces cerevisiae BY4741 SeMeCo community; experiment: z-score of subpopulation abundance vs DMSO median, subpopulation auxotrophic for HLUM; higher = larger share of this subpopulation than in DMSO controls; conditions: 10 µM; 24 h; SM minimal medium; subpopulation (auxotrophy): HLUM
# Summary of the method: as §1
# [14] = system: Saccharomyces cerevisiae BY4741 SeMeCo community; experiment: z-score of prototroph abundance vs DMSO median; higher = larger share of this subpopulation than in DMSO controls; conditions: 10 µM; 24 h; SM minimal medium; subpopulation (auxotrophy): Prototroph
# Summary of the method: as §1
# [15] = system: Saccharomyces cerevisiae BY4741 SeMeCo community; experiment: z-score of subpopulation abundance vs DMSO median, subpopulation auxotrophic for HM; higher = larger share of this subpopulation than in DMSO controls; conditions: 10 µM; 24 h; SM minimal medium; subpopulation (auxotrophy): HM
# Summary of the method: as §1
# [16] = system: Saccharomyces cerevisiae BY4741 SeMeCo community; experiment: z-score of subpopulation abundance vs DMSO median, subpopulation auxotrophic for L; higher = larger share of this subpopulation than in DMSO controls; conditions: 10 µM; 24 h; SM minimal medium; subpopulation (auxotrophy): L
# Summary of the method: as §1
Structure (SMILES),mean cell size [1],z-score of subpopulation abundance [2],z-score of subpopulation abundance [3],z-score of subpopulation abundance [4],z-score of subpopulation abundance [5],z-score of subpopulation abundance [6],z-score of subpopulation abundance [7],z-score of subpopulation abundance [8],z-score of subpopulation abundance [9],z-score of subpopulation abundance [10],z-score of subpopulation abundance [11],z-score of subpopulation abundance [12],z-score of subpopulation abundance [13],z-score of prototroph abundance [14],z-score of subpopulation abundance [15],z-score of subpopulation abundance [16]
O=C1CN(/N=C/c2ccc(-c3ccc([N+](=O)[O-])cc3)o2)C(=O)N1 [Dantrolene sodium hemiheptahydrate],12.7 ± 0.17,-4.45,2.07,-1.88,1.95,-2.96,-3.9,1.61,-1.02,2.77,-1.65,-1.33,0.57,,,
Cc1nc2n(c(=O)c1CCN1CCC(c3noc4cc(F)ccc34)CC1)CCCC2O (configuration not stated) [Paliperidone],12 ± 0.24,0.75,-0.95,-0.02,-0.14,0.19,0.49,-1.06,-0.96,-1.03,0.09,,-0.53,0.1,0.04,
Nc1c(CC(=O)O)cccc1C(=O)c1ccc(Br)cc1 [Bromfenac Sodium],12.5 ± 0.043,0.73,-0.02,-0.11,-0.28,0.19,,-0.68,-0.92,-0.09,0.05,0.39,0.3,-0.27,-0.15,
COc1cc([C@@H]2c3cc4c(cc3[C@@H](O[C@@H]3O[C@@H]5CO[C@@H](C)O[C@H]5[C@H](O)[C@H]3O)[C@H]3COC(=O)[C@H]23)OCO4)cc(OC)c1O [Etoposide],,0.39,0.15,0.39,0.96,0.37,0.47,0.84,0.56,,0.64,0.64,1.05,-0.82,,0.2
CC(C(O)c1ccc(O)cc1)N1CCC(Cc2ccccc2)CC1 (configuration not stated) [Ifenprodil Tartrate],12.5 ± 0.24,0.69,-0.73,-0.38,-0.75,-0.43,,,-1.12,-0.92,,-0.99,-1.11,0.98,,
CC/C(=C(/CC)c1ccc(O)cc1)c1ccc(O)cc1 [Diethylstilbestrol],12.85 ± 0.035,-1.17,0.17,,-0.03,-1.29,-1.59,,-1.06,-0.67,-1.46,-1.01,-1.31,1.5,-0.17,-0.38
CCOc1cc(N)c(Cl)cc1C(=O)NCC1CN(Cc2ccc(F)cc2)CCO1 (configuration not stated) [Mosapride],12.5 ± 0.23,-0.39,0.06,0.77,-0.41,0.02,-0.47,-0.5,-0.42,,0.4,-0.04,0.05,0.05,-0.23,-0.65
NC(=NCCCCCCN=C(N)N=C(N)Nc1ccc(Cl)cc1)N=C(N)Nc1ccc(Cl)cc1 [Chlorhexidine?2HCl],,-2.8,2.59,-1.64,0.28,0.25,-3.13,,3.88,0.93,-0.7,2.03,4.27,1.92,-2.23,

# — the supplement of paper PMC8975748
